Measured values reported in PubChem BioAssay AID1159580 (chemical genetic matrix, 2015).
The campaign covered roughly 5,500 compounds. About 2,000 (36%) were called active. About 18% were inconclusive and are not listed. Rule as the data show it: active = normalized growth mostly below about 0.91 (no sharp cut-off); inconclusive = no clear call, values can overlap the other calls; inactive = mostly above about 0.92. The list shows a part of the results.

Experiment: chemical genetic growth profiling, strain panel (AID 1159580);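 also: tested at 20 µM; growth read once vehicle control cultures reached saturation at 30 °C; 1 = growth at the plate median or of vehicle wells; lower values mean less growth of the strain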
Settings: growth OD
[1] = S. cerevisiae deletion strains, locus YHR030C, strain SLT2, hits give low values
[2] = S. cerevisiae deletion strains, locus YHR079C, strain IRE1, hits give low values
[3] = S. cerevisiae deletion strains, locus YJL095W, strain BCK1, hits give low values
[4] = S. cerevisiae deletion strains, locus YJR066W, strain TOR1, hits give low values
[5] = S. cerevisiae deletion strains, locus YLR113W, strain HOG1, hits give low values
[6] = S. cerevisiae deletion strains, locus YNL183C, strain NPR1, hits give low values
[7] = S. cerevisiae deletion strains, locus YOR231W, strain MKK1, hits give low values
[8] = S. cerevisiae deletion strains, locus YPL256C, strain CLN2, hits give low values
[9] = S. cerevisiae deletion strains, locus YDL101C, strain DUN1, hits give low values

Measured: normalized growth

O=C1CN=C(c2ccccc2Cl)c2cc([N+](=O)[O-])ccc2N1
inactive: [1] 0.869 | [2] 0.965 | [3] 0.981 | [4] 0.945 | [5] 0.963 | [6] 0.9 | [7] 0.962 | [8] 0.924

O=[N+]([O-])c1ccc(-c2csc(Nc3ccncc3)n2)cc1
inactive: S. cerevisiae deletion strains, locus YAR019C, strain CDC15, hits give low values 0.995 | S. cerevisiae deletion strains, locus YBL105C, strain PKC1, hits give low values 0.978 | S. cerevisiae deletion strains, locus YBR135W, strain CKS1, hits give low values 0.982 | S. cerevisiae deletion strains, locus YBR136W, strain MEC1, hits give low values 0.996 | S. cerevisiae deletion strains, locus YBR160W, strain CDC28, hits give low values 0.989 | S. cerevisiae deletion strains, locus YDL017W, strain CDC7, hits give low values 0.99 | S. cerevisiae deletion strains, locus YDL028C, strain MPS1, hits give low values 0.998 | [9] 0.99 | S. cerevisiae deletion strains, locus YDL108W, strain KIN28, hits give low values 0.979 | S. cerevisiae deletion strains, locus YDL132W, strain cdc53, hits give low values 0.982 | S. cerevisiae deletion strains, locus YDL214C, strain PRR2, hits give low values 0.941 | S. cerevisiae deletion strains, locus YDR052C, strain DBF4, hits give low values 0.992 | S. cerevisiae deletion strains, locus YDR054C, strain cdc34, hits give low values 0.977 | S. cerevisiae deletion strains, locus YDR226W, strain ADK1, hits give low values 0.985 | S. cerevisiae deletion strains, locus YDR477W, strain SNF1, hits give low values 0.992 | S. cerevisiae deletion strains, locus YER123W, strain YCK3, hits give low values 0.982 | S. cerevisiae deletion strains, locus YER133W, strain GLC7, hits give low values 0.987 | S. cerevisiae deletion strains, locus YFL009W, strain cdc4, hits give low values 0.981 | S. cerevisiae deletion strains, locus YFL029C, strain CAK1, hits give low values 1.01 | S. cerevisiae deletion strains, locus YFR003C, strain YPI1, hits give low values 0.98 | S. cerevisiae deletion strains, locus YFR019W, strain FAB1, hits give low values 0.984 | S. cerevisiae deletion strains, locus YFR028C, strain CDC14, hits give low values 0.996 | S. cerevisiae deletion strains, locus YGR040W, strain KSS1, hits give low values 0.978 | S. cerevisiae deletion strains, locus YGR052W, strain FMP48, hits give low values 1.01 | S. cerevisiae deletion strains, locus YGR092W, strain DBF2, hits give low values 0.908 | [1] 1 | [2] 1.01 | S. cerevisiae deletion strains, locus YHR082C, strain KSP1, hits give low values 1.08 | S. cerevisiae deletion strains, locus YHR205W, strain SCH9, hits give low values 0.923 | S. cerevisiae deletion strains, locus YIL147C, strain SLN1, hits give low values 0.991 | [3] 1.03 | S. cerevisiae deletion strains, locus YJL128C, strain PBS2, hits give low values 0.943 | S. cerevisiae deletion strains, locus YJL157C, strain FAR1, hits give low values 0.996 | S. cerevisiae deletion strains, locus YJR016C, strain ILV3, hits give low values 0.978 | S. cerevisiae deletion strains, locus YJR066W, strain TOR1 (second series), hits give low values 0.991 | [4] 0.968 | S. cerevisiae deletion strains, locus YKL048C, strain ELM1, hits give low values 0.976 | S. cerevisiae deletion strains, locus YKL067W, strain YNK1, hits give low values 0.941 | S. cerevisiae deletion strains, locus YKL101W, strain HSL1, hits give low values 0.98 | S. cerevisiae deletion strains, locus YKL193C, strain SDS22, hits give low values 0.988 | S. cerevisiae deletion strains, locus YKL203C, strain TOR2, hits give low values 1.07 | [5] 0.981 | S. cerevisiae deletion strains, locus YLR133W, strain CKI1, hits give low values 0.976 | S. cerevisiae deletion strains, locus YLR403W, strain SFP1, hits give low values 1.01 | S. cerevisiae deletion strains, locus YML070W, strain DAK1, hits give low values 0.991 | S. cerevisiae deletion strains, locus YMR001C, strain CDC5, hits give low values 0.993 | S. cerevisiae deletion strains, locus YMR205C, strain PFK2 (second series), hits give low values 0.973 | S. cerevisiae deletion strains, locus YMR277W, strain FCP1, hits give low values 0.989 | S. cerevisiae deletion strains, locus YNL006W, strain LST8, hits give low values 0.994 | S. cerevisiae deletion strains, locus YNL020C, strain ARK1, hits give low values 0.975 | S. cerevisiae deletion strains, locus YNL161W, strain CBK1, hits give low values 0.994 | [6] 1.02 | S. cerevisiae deletion strains, locus YNL207W, strain RIO2, hits give low values 0.984 | S. cerevisiae deletion strains, locus YNL222W, strain SSU72, hits give low values 0.996 | S. cerevisiae deletion strains, locus YNL307C, strain MCK1 (second series), hits give low values 0.976 | S. cerevisiae deletion strains, locus YOL078W, strain AVO1, hits give low values 0.986 | S. cerevisiae deletion strains, locus YOL136C, strain PFK27, hits give low values 0.979 | S. cerevisiae deletion strains, locus YOR061W, strain CKA2, hits give low values 0.957 | S. cerevisiae deletion strains, locus YOR119C, strain RIO1, hits give low values 1.01 | [7] 0.97 | S. cerevisiae deletion strains, locus YOR329C, strain SCD5, hits give low values 0.992 | S. cerevisiae deletion strains, locus YPL031C, strain PHO85, hits give low values 0.98 | S. cerevisiae deletion strains, locus YPL153C, strain RAD53, hits give low values 1 | S. cerevisiae deletion strains, locus YPL204W, strain HRR25, hits give low values 0.982 | S. cerevisiae deletion strains, locus YPL209C, strain IPL1, hits give low values 0.991 | [8] 1.03 | S. cerevisiae deletion strains, locus YPR025C, strain CCL1, hits give low values 0.985 | S. cerevisiae deletion strains, locus YPR106W, strain ISR1, hits give low values 0.98 | S. cerevisiae deletion strains, locus YPR111W, strain DBF20, hits give low values 0.969 | S. cerevisiae deletion strains, strain NNK1, hits give low values 0.996 | S. cerevisiae deletion strains, strain TSCII, hits give low values 1

O=[N+]([O-])c1cccc(-c2csc(Nc3ccccc3Cl)n2)c1
inactive: S. cerevisiae deletion strains, locus YAL013W, strain DEP1, hits give low values 0.94 | S. cerevisiae deletion strains, locus YBR229C, strain ROT2, hits give low values 0.966 | [9] 0.978 | S. cerevisiae deletion strains, locus YDR150W, strain NUM1, hits give low values 0.934 | S. cerevisiae deletion strains, locus YEL061C, strain CIN8, hits give low values 0.929 | S. cerevisiae deletion strains, locus YGR078C, strain PAC10, hits give low values 0.938 | S. cerevisiae deletion strains, locus YGR229C, strain SMI1, hits give low values 0.959 | S. cerevisiae deletion strains, locus YHR087W, strain rtc3, hits give low values 0.955 | S. cerevisiae deletion strains, locus YJL187C, strain SWE1, hits give low values 1.01 | S. cerevisiae deletion strains, locus YJR043C, strain POL32, hits give low values 0.979 | S. cerevisiae deletion strains, locus YLR058C, strain SHM2 (second series), hits give low values 0.964 | S. cerevisiae deletion strains, locus YMR219W, strain ESC1, hits give low values 0.964 | S. cerevisiae deletion strains, locus YMR263W, strain SAP30, hits give low values 0.945 | S. cerevisiae deletion strains, locus YNL153C, strain GIM3, hits give low values 0.972 | S. cerevisiae deletion strains, locus YNL322C, strain KRE1, hits give low values 0.977 | S. cerevisiae deletion strains, locus YPR135W, strain CTF4, hits give low values 0.795 | S. cerevisiae strains, strain wild type, hits give low values 0.915
active: [1] 0.418 | S. cerevisiae deletion strains, locus YJR075W, strain HOC1, hits give low values 0.88 | S. cerevisiae deletion strains, locus YKL190W, strain CNB1, hits give low values 0.907 | S. cerevisiae deletion strains, locus YLR039C, strain RIC1, hits give low values 0.6 | S. cerevisiae deletion strains, locus YLR085C, strain ARP6, hits give low values 0.571 | S. cerevisiae deletion strains, locus YLR262C, strain YPT6, hits give low values 0.727 | S. cerevisiae deletion strains, locus YML094W, strain GIM5, hits give low values 0.818 | S. cerevisiae deletion strains, locus YNL298W, strain CLA4 (second series), hits give low values 0.82 | S. cerevisiae deletion strains, locus YNR030W, strain Alg12, hits give low values 0.811 | S. cerevisiae deletion strains, locus YOL006C, strain TOP1, hits give low values 0.638 | S. cerevisiae deletion strains, locus YPL055C, strain LGE1, hits give low values 0.715 | S. cerevisiae deletion strains, locus YPL241C, strain CIN2, hits give low values 0.82
